# In PubChem BioAssay (EPA / NIEHS):
# Results filed as inconclusive are left out. Calls of active or inactive are those of the source. Rule for the calls, unless noted: active = hit-call score of the fitted dose curve at least 0.9, where 1 is the maximum; inconclusive = response in the unintended direction; inactive = score below 0.9.
# Assays:
# [1] = target: human Phosphatase and Tensin Homolog (PTEN), PTEN (gene 5728) (UniProt P60484); experiment: NVS_ENZ_hPTEN: NovaScreen (NVS) Enzymatic Assay for human Phosphatase and Tensin Homolog (PTEN) (AID 2283203)
# Chain of human Phosphatase and Tensin Homolog (PTEN), PTEN (gene 5728) (P60484 whole entry, looked up): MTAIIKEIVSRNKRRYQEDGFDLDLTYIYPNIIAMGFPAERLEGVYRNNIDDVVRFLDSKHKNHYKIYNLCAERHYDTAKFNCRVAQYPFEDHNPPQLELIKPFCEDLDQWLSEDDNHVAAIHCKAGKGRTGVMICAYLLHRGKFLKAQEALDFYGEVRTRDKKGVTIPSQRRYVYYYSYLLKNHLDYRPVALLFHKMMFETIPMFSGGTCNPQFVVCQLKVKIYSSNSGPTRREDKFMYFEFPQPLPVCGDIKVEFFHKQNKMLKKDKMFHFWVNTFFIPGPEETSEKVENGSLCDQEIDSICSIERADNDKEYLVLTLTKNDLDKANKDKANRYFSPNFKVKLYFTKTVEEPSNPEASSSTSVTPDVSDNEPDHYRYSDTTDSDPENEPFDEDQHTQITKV
# Summary of the method: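 Loss of fluorescent product signal after mobility-shift separation reports PTEN activity, recombinant human enzyme, 1 h after compound addition. Single 25 uM duplicate screen, then concentration-response on actives; DMSO baseline.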
# [2] = target: Estrogen receptor (Homo sapiens) (UniProt P03372); experiment: NVS_NR_hER: NovaScreen (NVS) Nuclear Receptor Binding Assay for human Estrogen Receptor (ER) (AID 2283348)
# Chain of Estrogen receptor (Homo sapiens) (P03372 whole entry, looked up, the tested form may be a part): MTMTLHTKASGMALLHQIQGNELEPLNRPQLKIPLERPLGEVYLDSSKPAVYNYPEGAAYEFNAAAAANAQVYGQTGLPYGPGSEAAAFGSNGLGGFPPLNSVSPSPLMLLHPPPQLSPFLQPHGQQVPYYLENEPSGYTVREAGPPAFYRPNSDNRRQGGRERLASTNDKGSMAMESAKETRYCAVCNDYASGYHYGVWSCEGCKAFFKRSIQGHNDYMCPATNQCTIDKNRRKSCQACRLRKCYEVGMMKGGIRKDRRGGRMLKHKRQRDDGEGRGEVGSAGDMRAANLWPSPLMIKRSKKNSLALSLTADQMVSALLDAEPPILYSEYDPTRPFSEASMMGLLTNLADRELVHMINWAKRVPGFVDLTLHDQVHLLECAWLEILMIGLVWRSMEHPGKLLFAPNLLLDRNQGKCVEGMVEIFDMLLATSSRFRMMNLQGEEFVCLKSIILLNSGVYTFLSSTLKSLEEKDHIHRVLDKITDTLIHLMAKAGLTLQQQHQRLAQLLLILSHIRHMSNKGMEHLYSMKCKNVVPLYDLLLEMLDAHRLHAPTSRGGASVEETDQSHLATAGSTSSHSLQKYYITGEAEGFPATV
# Summary of the method: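 MCF7-derived receptor extract, radiolabelled ligand, competitive displacement. Read: scintillation counts at 18 h. DMSO = negative control/baseline. Primary 25 uM duplicate; follow-up concentration–response.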
# [3] = target: Oxysterols receptor LXR-alpha (Homo sapiens) (UniProt Q13133); experiment: ATG_LXRa_TRANS: Attagene TRANS-FACTORIAL HepG2 Assay for human Liver X Receptor alpha (LXRa) (AID 2282980); conditions: HepG2 Attagene TRANS reporter, LXRa transactivation
# Chain of Oxysterols receptor LXR-alpha (Homo sapiens) (Q13133 whole entry, looked up, the tested form may be a part): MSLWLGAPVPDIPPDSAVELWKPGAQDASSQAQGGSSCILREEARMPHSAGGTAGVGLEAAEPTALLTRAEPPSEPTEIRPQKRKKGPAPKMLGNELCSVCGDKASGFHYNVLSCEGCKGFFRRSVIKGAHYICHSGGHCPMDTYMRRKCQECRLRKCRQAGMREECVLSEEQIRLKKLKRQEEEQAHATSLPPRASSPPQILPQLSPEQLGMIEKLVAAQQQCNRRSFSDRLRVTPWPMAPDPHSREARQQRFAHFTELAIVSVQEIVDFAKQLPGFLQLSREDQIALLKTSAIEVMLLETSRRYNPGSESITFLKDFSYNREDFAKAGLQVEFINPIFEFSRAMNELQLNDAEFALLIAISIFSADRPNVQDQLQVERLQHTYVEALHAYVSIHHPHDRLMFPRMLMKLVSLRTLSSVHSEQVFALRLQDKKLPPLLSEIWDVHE
# Summary of the method: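 HepG2 cells were transiently transfected with multiplexed reporter units driven by chimeric LXRa–GAL4 fusion proteins, then dosed for 24 h. Reporter mRNA was quantified by RT-PCR, fluorescent labelling and capillary electrophoresis; gain of signal fitted against DMSO baseline.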
# [4] = target: human Matrix Metalloproteinase-9 (MMP9), MMP9 (gene 4318) (UniProt P14780); experiment: NVS_ENZ_hMMP9: NovaScreen (NVS) Enzymatic Assay for human Matrix Metalloproteinase-9 (MMP9) (AID 2283190);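 note: cell-free recombinant MMP9 protease activity read by fluorescent substrate signal; active means inhibition seen as loss of fluorescence signal versus DMSO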
# Chain of human Matrix Metalloproteinase-9 (MMP9), MMP9 (gene 4318) (P14780 whole entry, looked up): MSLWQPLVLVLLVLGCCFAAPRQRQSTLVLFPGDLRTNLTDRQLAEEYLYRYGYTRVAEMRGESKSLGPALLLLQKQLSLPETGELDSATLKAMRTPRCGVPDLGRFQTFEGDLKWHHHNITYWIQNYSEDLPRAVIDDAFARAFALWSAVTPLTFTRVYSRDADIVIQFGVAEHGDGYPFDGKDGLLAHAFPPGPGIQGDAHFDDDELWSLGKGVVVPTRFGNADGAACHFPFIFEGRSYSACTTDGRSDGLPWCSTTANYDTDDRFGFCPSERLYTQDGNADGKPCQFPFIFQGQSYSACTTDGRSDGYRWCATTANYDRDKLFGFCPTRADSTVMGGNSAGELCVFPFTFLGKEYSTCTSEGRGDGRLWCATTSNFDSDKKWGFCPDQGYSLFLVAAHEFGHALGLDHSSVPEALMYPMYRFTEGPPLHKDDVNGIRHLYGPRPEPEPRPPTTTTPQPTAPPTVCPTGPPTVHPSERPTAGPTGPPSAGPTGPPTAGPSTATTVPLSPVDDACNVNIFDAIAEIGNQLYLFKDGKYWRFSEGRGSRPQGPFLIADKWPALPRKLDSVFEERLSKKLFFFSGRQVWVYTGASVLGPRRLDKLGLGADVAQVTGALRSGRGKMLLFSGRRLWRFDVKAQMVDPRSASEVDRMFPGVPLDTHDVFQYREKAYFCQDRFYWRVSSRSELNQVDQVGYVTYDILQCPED
# Summary of the method: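 Screening concentration 25 uM, duplicate wells, then dose series for confirmation. Cell-free enzymatic reaction measured by fluorescence intensity 1 h post-dosing; decreased signal versus DMSO taken as activity.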
# [5] = CCTE_Deisenroth_5AR_NBTE_donor: CCTE's 5alpha-reductase NanoBRET Target Engagement Assay […], Deisenroth Lab (AID 2284319; active = hit-call score of the fitted dose curve at least 0.9, where 1 is the maximum; inactive = score below 0.9); conditions: actives raise or lower the signal
# Summary of the method: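 In this secondary endpoint, donor luminescence from SRD5A2-NanoLuc in transfected HEK293T flags artifacts. Test chemical (10 nM - 29.9 uM) is present five hours, tracer the last two; mock-tracer wells run plate-matched; data fitted bidirectionally against DMSO.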
# SRD5A2 (gene 6716) = experiment: CCTE_Deisenroth_5AR_NBTE_ratio: CCTE's 5alpha-reductase NanoBRET Target Engagement Assay - Ratio, Deisenroth Lab (AID 2284322; active = hit-call score of the fitted dose curve at least 0.9, where 1 is the maximum; inactive = score below 0.9); conditions: actives raise or lower the signal
# Summary of the method: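 SRD5A2-NanoLuc HEK293T; cmpd 10 nM-29.9 uM, 3 h preinc + testosterone tracer 2 h; NanoBRET ratio 650/460; bidirectional fit vs DMSO.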
# [6] = target: Peroxisome proliferator-activated receptor gamma (Homo sapiens) (UniProt P37231); experiment: OT_PPARg_PPARgSRC1_0480: Odyssey Thera (OT) 8-hour Protein-Complementation Assay for Peroxisome Proliferator-activated Receptor Gamma / SRC-1 Co-activator (AID 2283387);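 note: nuclear to cytoplasmic split Venus YFP fluorescence ratio reporting PPARg SRC-1 interaction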
# Chain of Peroxisome proliferator-activated receptor gamma (Homo sapiens) (P37231 whole entry, looked up): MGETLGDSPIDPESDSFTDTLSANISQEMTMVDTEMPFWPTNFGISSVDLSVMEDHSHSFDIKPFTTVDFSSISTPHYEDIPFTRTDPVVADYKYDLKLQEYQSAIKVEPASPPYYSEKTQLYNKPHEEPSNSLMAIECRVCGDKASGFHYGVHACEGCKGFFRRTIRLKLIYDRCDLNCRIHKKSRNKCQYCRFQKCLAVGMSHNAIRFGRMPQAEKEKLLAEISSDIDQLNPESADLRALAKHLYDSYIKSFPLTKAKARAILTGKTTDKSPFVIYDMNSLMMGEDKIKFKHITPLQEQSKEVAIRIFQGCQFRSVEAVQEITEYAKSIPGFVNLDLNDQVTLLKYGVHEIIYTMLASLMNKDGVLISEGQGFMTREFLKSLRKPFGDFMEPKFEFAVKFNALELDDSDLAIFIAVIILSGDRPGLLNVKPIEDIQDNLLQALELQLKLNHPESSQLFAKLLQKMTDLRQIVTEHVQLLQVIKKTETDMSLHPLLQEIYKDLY
# Summary of the method: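 Split-YFP (IFP1/IFP2) PPARg/SRC-1 reporter, HEK293T, 37 °C, 5% CO2; 8 h compound; formaldehyde fix + Draq5; high-content imaging, N/C ratio, ≥350 cells/image, positive direction vs DMSO.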
# [7] = target: Estrogen receptor (Homo sapiens) (UniProt P03372); experiment: OT_ER_ERaERa_1440: Odyssey Thera (OT) 24-hour HEK293T Protein-Complementation Assay for Estrogen Receptor-alpha/-alpha Homodimer (AID 2283349);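 note: hits raise fluorescence above DMSO for agonists and antagonists alike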
# Summary of the method: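 Cells (HEK293T) carrying the fragment-tagged ERα LBD (aa 310-547) pair are treated with chemical for 24 hours. Nuclear and/or cytoplasmic fluorescence is then quantified on a laser scanning cytometer. Activity is scored as signal gain against DMSO.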
# [8] = target: Estrogen receptor (Homo sapiens) (UniProt P03372); experiment: OT_ER_ERaERa_0480: Odyssey Thera (OT) 8-hour HEK293T Protein-Complementation Assay for Estrogen Receptor-alpha/-alpha Homodimer (AID 2283351);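 note: rise in fluorescence from reassembled reporter fragments on ERα LBD homodimer in nucleus or whole cell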
# Summary of the method: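 Read-out: fluorescence intensity rise relative to DMSO, nuclear for agonists, nuclear plus cytoplasmic for antagonists. Construct is the ERα LBD (aa 310-547) homodimer fragment-complementation pair, stably expressed in HEK293T; exposure 8 h.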
# [9] = target: Estrogen receptor (Homo sapiens) + Estrogen receptor beta (Homo sapiens) (UniProt P03372+Q92731); experiment: OT_ER_ERaERb_1440: Odyssey Thera (OT) 24-hour HEK293T Protein-Complementation Assay for Estrogen Receptor-alpha/-beta Homodimer (AID 2283356);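 note: heteromer of ER alpha and ER beta binding domains; hits raise reporter fluorescence and both agonists and antagonists give an increase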
# Chain of Estrogen receptor (Homo sapiens) + Estrogen receptor beta (Homo sapiens) (P03372 whole entry, looked up, the tested form may be a part): as the sequence (P03372 whole entry, looked up, the tested form may be a part) above
# Chain of Estrogen receptor (Homo sapiens) + Estrogen receptor beta (Homo sapiens) (Q92731 whole entry, looked up, the tested form may be a part): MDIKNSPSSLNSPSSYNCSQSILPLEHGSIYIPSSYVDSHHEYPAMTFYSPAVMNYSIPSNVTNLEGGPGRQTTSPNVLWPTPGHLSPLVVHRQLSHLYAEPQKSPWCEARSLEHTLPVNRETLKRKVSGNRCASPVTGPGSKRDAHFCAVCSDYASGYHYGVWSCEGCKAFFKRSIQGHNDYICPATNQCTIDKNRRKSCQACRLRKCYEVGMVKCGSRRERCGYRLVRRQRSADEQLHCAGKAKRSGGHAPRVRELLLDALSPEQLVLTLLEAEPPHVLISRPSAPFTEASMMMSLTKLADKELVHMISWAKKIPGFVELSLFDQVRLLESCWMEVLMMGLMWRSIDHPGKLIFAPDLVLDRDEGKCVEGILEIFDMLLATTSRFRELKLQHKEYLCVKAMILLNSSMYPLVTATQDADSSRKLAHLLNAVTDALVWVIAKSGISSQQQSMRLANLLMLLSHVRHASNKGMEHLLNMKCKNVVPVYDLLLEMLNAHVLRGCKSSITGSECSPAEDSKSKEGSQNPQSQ
# Summary of the method: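 HEK293T cells stably expressing a PCA pair of ERα LBD (aa 310-547) and ERβ LBD (aa 263-489) were dosed for 24 h. Fluorescence intensity increase versus DMSO vehicle was fitted as gain-of-signal.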
# [10] = target: Estrogen receptor (Homo sapiens) (UniProt P03372); experiment: OT_ERa_GFPERaERE_0480: Odyssey Thera (OT) 8-hour HeLa Transcription Induction Assay for Estrogen Receptor (AID 2283381; active = hit-call score of the fitted dose curve at least 0.9, where 1 is the maximum; inactive = score below 0.9)
# Summary of the method: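 GFP-ERE reporter, HeLa, 8 h exposure. Readout: fluorescence microscopy, high-content image analysis. Fit direction positive vs DMSO negative control.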
# [11] = target: Estrogen receptor (Homo sapiens) (UniProt P03372); experiment: OT_ERa_GFPERaERE_0120: Odyssey Thera (OT) 2-hour HeLa Transcription Induction Assay for Estrogen Receptor (AID 2283382)
# Summary of the method: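 Fluorescence microscopy read-out: inducible fluorescent protein reporter in HeLa cells, imaged 2 h post-dose. Signal increase over DMSO negative control fitted as single primary endpoint via high content image analysis.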
# [12] = target: human Phosphodiesterase 10 (PDE10), PDE10A (gene 10846) (UniProt Q9Y233); experiment: NVS_ENZ_hPDE10: NovaScreen (NVS) Enzymatic Assay for human Phosphodiesterase 10 (PDE10) (AID 2283195)
# Chain of human Phosphodiesterase 10 (PDE10), PDE10A (gene 10846) (Q9Y233 whole entry, looked up): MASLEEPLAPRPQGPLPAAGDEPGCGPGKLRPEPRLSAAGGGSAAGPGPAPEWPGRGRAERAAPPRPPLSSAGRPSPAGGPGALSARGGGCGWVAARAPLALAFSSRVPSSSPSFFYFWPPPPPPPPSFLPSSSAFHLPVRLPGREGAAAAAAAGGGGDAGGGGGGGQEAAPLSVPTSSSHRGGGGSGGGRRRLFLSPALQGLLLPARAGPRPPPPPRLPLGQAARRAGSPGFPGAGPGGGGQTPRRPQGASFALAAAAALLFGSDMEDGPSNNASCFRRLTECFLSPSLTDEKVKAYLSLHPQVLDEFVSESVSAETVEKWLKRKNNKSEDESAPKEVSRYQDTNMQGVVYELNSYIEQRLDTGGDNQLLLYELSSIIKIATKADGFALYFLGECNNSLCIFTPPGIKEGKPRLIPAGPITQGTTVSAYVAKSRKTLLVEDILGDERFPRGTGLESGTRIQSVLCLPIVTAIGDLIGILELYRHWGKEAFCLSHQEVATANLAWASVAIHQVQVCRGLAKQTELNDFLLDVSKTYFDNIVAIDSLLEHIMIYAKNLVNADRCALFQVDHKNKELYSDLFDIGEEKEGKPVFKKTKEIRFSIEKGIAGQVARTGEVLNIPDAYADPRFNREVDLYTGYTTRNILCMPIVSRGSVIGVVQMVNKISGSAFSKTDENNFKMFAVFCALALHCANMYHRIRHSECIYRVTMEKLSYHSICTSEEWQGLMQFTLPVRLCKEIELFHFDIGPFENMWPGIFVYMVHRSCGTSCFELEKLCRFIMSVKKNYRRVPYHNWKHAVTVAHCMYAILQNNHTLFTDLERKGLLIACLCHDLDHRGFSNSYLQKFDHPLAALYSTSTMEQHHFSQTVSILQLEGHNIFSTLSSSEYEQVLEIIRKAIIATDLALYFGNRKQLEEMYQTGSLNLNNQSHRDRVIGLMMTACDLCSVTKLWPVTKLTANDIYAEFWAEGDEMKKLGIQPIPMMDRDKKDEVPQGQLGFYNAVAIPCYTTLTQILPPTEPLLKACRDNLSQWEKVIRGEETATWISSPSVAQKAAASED
# Summary of the method: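 Biochemical single-readout PDE10A assay, cell-free, extracted protein. Compounds first screened at 25 uM in duplicate, hits then titrated to 50 uM max. Activity measured after 1 h; loss-of-signal fitted against DMSO negative control.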
# [13] = target: Androgen Receptor/SRC-1 Co-activator, AR (gene 367) (UniProt P10275); experiment: OT_AR_ARSRC1_0960: Odyssey Thera (OT) 16-hour HEK293T Protein-Complementation Assay for Androgen Receptor/SRC-1 Co-activator (AID 2283353);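 note: actives raise the signal above DMSO so potency reflects increased AR and SRC-1 complex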
# Summary of the method: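 Readout: 488 nm nuclear-to-cytoplasmic fluorescence ratio from imaging of at least 400 cells per image, 16 h post-dose. Reporter is Venus YFP complementation between AR and SRC-1 fusions, stably expressed in HEK293T; activity scored upward relative to DMSO.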
# [14] = target: Nucleoli Translocation, AR (gene 367) (UniProt P10275); experiment: UPITT_HCI_U2OS_AR_TIF2_Nucleoli_Antagonist: University of Pittsburgh U2OS Androgen Receptor-Transcriptional Intermediary Factor 2 (AR-TIF2) Antagonism High Content Imaging Assay for Nucleoli Translocation (AID 2283997)
# Summary of the method: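 Compounds are added at 20 uM final concentration in 0.2% DMSO to U2OS cells carrying AR-RFP and TIF2-GFP fusions. Nucleolar AR-RFP fluorescence is then quantified by automated imaging. Antagonism is fitted positively against DHT baseline.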
# [15] = target: rat Peripheral-type Benzodiazepine Receptor (PBR), Tspo (gene 24230) (UniProt P16257); experiment: NVS_MP_rPBR: NovaScreen (NVS) Membrane Protein Assay for rat Peripheral-type Benzodiazepine Receptor (PBR) (AID 2283335)
# Chain of rat Peripheral-type Benzodiazepine Receptor (PBR), Tspo (gene 24230) (P16257 whole entry, looked up): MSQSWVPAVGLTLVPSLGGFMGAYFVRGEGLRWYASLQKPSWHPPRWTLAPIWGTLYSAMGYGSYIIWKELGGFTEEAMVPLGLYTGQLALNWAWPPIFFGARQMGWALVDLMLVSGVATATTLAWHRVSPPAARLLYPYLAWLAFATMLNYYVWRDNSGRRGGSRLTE
# Summary of the method: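 Single-concentration duplicate screening at 25 uM preceded concentration-series retesting of actives. Binding of a specific radioligand to rat kidney membrane PBR was read by filtration radiodetection after 1 h, with plate-wise positive and negative controls.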
# [16] = CEETOX_H295R_MTT_cell_viability: Viability Assessment in the CeeTox HT-H295R MTT Assay (AID 2283718; active = hit-call score of the fitted dose curve at least 0.9, where 1 is the maximum; inactive = score below 0.9)
# Summary of the method: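 Human H295R adrenal cells, prestimulated 48 h with 10 uM forskolin, were exposed 48 h to chemicals in 0.1% DMSO. Viability was measured in the same wells by MTT (0.5 mg/ml, 4 h, 37 C), absorbance 570/650 nm, as percent of controls.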
# [17] = target: Peroxisome proliferator-activated receptor gamma (Homo sapiens) (UniProt P37231); experiment: NVS_NR_hPPARg: NovaScreen (NVS) Nuclear Receptor Binding Assay for human Peroxisome Proliferator-activated Receptor gamma (PPARg) (AID 2283370)
# Summary of the method: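 Cell-free binding to extracted PPARg protein, read by fluorescence polarization 2 h after dosing; loss of signal relative to DMSO baseline marks displacement. Primary screen in duplicate at 25 uM, actives retested in concentration series.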
structure (smiles),measurement,setting,value
Cl/C=C\CCl,outcome,[1],inactive
c1cc(OCC2CO2)ccc1Cc1ccc(OCC2CO2)cc1 (stereo not drawn),outcome,[2],inactive
Nc1ccccc1C(=O)Oc1ccc2ccccc2c1,outcome,[3],inactive
CN(C)CCC#N,AC50,[4],9.19 µM (active)
CCCCOP(=O)(O)OCCCC,outcome,[2],inactive
CC(C)c1ccc(O)cc1,outcome,[5],inactive
same,outcome,SRD5A2 (gene 6716),inactive
CCOC(=O)C1OC1(C)c1ccccc1 (stereo not drawn),outcome,[6],inactive
CCCC=NO,outcome,[7],inactive
same,outcome,[8],inactive
same,outcome,[9],inactive
same,outcome,[10],inactive
same,outcome,[11],inactive
COc1cc(OC)c(OC)cc1C=O,outcome,[2],inactive
CCCCCCCCCCCC#N,outcome,[3],inactive
same,outcome,[12],inactive
same,outcome,[1],inactive
Cc1ncc(C[n+]2csc(CCO)c2C)c(N)n1,outcome,[12],inactive
C=CC(=O)OCC(CC)CCCC (stereo not drawn),outcome,[5],inactive
same,outcome,SRD5A2 (gene 6716),inactive
O=C(NCNC(=O)NC1C(=O)NC(=O)N1CO)NC1C(=O)NC(=O)N1CO (stereo not drawn),outcome,[13],inactive
same,AC50,[14],50 µM (active)
CCOP(=O)(OCC)Oc1ccc([N+](=O)[O-])cc1,outcome,[15],inactive
same,outcome,[6],inactive
same,outcome,[16],inactive
c1ccc(P(c2ccccc2)c2ccccc2)cc1,outcome,[7],inactive
same,AC50,[8],60.6 µM (active)
same,AC50,[9],64.4 µM (active)
same,AC50,[17],14.9 µM (active)
same,AC50,[10],84.1 µM (active)
same,AC50,[11],17 µM (active)
CC(C)(Cl)Cl,outcome,[6],inactive
CC(C)CCCCCCCOP(=O)(Oc1ccccc1)Oc1ccccc1,AC50,[15],2.91 µM (active)
